Measurements taken from PubChem BioAssay (EPA / NIEHS).
Inconclusive results are not listed. Where a structure was tested more than once in an assay, its records may differ in their call. The source made the active and inactive calls. The calls were made as follows, unless noted: active = hit-call score of the fitted dose curve at least 0.9, where 1 is the maximum; inactive = score below 0.9.

Experiments:
[1] = biological target: Retinoic acid receptor RXR-alpha (Homo sapiens) (UniProt P19793); assay: OT_NURR1_NURR1RXRa_0480: Odyssey Thera (OT) 8-hour HEK293T Protein Complementation Assay for Nurr1/retinoid X receptor (RXR) (AID 2283385; active = hit-call score of the fitted dose curve at least 0.9, where 1 is the maximum)
Sequence of Retinoic acid receptor RXR-alpha (Homo sapiens) (P19793 whole entry, looked up, the tested form may be a part): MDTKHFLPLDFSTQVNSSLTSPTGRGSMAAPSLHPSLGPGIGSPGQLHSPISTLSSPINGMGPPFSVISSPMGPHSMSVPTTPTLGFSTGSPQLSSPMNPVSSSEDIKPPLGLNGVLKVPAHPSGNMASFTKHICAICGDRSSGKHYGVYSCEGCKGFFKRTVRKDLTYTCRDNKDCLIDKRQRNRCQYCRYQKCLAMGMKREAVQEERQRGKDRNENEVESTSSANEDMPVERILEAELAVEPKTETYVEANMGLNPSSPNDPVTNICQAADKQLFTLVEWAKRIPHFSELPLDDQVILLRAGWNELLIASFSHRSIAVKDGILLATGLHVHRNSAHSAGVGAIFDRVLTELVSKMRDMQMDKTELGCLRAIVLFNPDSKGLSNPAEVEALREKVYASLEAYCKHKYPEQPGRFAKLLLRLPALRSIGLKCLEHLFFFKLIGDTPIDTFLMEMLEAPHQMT
In short: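 HEK293T cells expressing Nurr1 and RXRα fused to reporter fragments were dosed with compound for 8 hours. Complex formation was read as fluorescence intensity and analysed as gain of signal against DMSO as baseline.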

[2] = biological target: human Retinoic Acid Receptor beta (RARb), RARB (gene 5915) (UniProt P10826); assay: ATG_RARb_TRANS: Attagene TRANS-FACTORIAL HepG2 Assay for human Retinoic Acid Receptor beta (AID 2283004; active = hit-call score of the fitted dose curve at least 0.9, where 1 is the maximum)
Sequence of human Retinoic Acid Receptor beta (RARb), RARB (gene 5915) (P10826 whole entry, looked up): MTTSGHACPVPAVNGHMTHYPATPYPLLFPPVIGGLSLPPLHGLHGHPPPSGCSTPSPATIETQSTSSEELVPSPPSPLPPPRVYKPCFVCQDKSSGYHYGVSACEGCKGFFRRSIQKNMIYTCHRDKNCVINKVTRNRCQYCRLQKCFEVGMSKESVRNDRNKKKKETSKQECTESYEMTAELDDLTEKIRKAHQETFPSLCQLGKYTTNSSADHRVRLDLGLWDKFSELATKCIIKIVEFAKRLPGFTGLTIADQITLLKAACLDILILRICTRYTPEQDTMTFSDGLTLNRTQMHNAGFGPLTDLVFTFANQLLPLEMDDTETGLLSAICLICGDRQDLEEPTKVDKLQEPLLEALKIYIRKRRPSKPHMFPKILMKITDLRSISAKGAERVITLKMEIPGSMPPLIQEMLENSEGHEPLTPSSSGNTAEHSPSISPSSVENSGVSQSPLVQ
In short: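 Transient transfection of HepG2 with multiple reporter units → chemical dosing, 24 h → total RNA isolation → RT with oligo(dT) → reporter-specific PCR, 6-FAM primer extension, HpaI digest → capillary electrophoresis. Positive direction vs DMSO control.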

[3] = BSK_3C_TissueFactor: BioMAP Diversity Plus: 3C Assay for Tissue Factor Biomarker Activity (AID 2282997); conditions: BioMAP 3C HUVEC, tissue factor biomarker readout; actives raise or lower the signal
In short: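 ELISA read-out of Tissue Factor levels on human umbilical vein endothelium collected 24 h after chemical dosing. Gain or loss of signal was fitted relative to DMSO.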

[4] = BSK_3C_VCAM1: BioMAP Diversity Plus: 3C Assay for Vascular cell adhesion molecule 1 (VCAM1) Biomarker Activity (AID 2282999); conditions: BioMAP 3C HUVEC, VCAM1 ELISA, cytokine-stimulated; actives raise or lower the signal
In short: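 Endothelial cells from human umbilical vein are treated with test chemical. At 24 h, VCAM-1 is measured by ELISA, and responses in either direction are fitted relative to DMSO.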

[5] = BSK_4H_Eotaxin3: BioMAP Diversity Plus: 4H Assay for Eotaxin 3 Biomarker Activity (AID 2283000); conditions: primary human endothelial cells (HUVEC); actives raise or lower the signal;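 also: CCL26 protein level quantified by ELISA in parallel with SRB cytotoxicity check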
In short: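 Chemicals were added to human umbilical vein endothelium cultures, and Eotaxin-3 was quantified by ELISA at 24 h. Values were derived by bidirectional fitting with DMSO serving as negative control and activity baseline.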

[6] = read-out: Intercellular Adhesion Molecule 1 (ICAM1), ICAM1 (gene 3383); assay: BSK_3C_ICAM1: BioMAP Diversity Plus: 3C Assay for Intercellular Adhesion Molecule 1 (ICAM1) Biomarker Activity (AID 2283003); conditions: primary human endothelial cells (HUVEC); actives raise or lower the signal
In short: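 Primary human umbilical vein endothelial cells in the BioMAP 3C system were exposed to chemicals for 24 h, then ICAM-1 was quantified by ELISA. Activity was fitted bidirectionally against the DMSO negative control baseline.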

[7] = read-out: Urokinase-type plasminogen activator receptor (uPAR), PLAUR (gene 5329); assay: BSK_4H_uPAR: BioMAP Diversity Plus: 4H Assay for Urokinase-type plasminogen activator receptor (uPAR) Biomarker Activity (AID 2283030); conditions: primary human endothelial cells (HUVEC); actives raise or lower the signal
In short: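 Cell-surface uPAR ELISA signal, measured 24 h after dosing human umbilical vein endothelial cells, was analyzed with bidirectional fitting relative to DMSO. Parallel SRB staining of total protein tracked overt cytotoxicity.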

[8] = read-out: Vascular endothelial growth factor receptor 2 (Homo sapiens) (UniProt P35968); assay: BSK_4H_VEGFRII: BioMAP Diversity Plus: 4H Assay for Vascular endothelial growth factor receptor 2 (VEGFR2) Biomarker Activity (AID 2283031); conditions: primary human endothelial cells (HUVEC); actives raise or lower the signal
In short: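 ELISA read-out of VEGFRII in primary human umbilical vein endothelium, taken 24 h after chemical treatment. Responses are expressed relative to DMSO, with bidirectional fitting.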

[9] = read-out: Macrophage colony-stimulating factor (MCSF), CSF1 (gene 1435); assay: BSK_CASM3C_MCSF: BioMAP Diversity Plus: CASM3C Assay for Macrophage colony-stimulating factor (MCSF) Biomarker Activity (AID 2283044); conditions: primary human coronary artery smooth muscle cells; actives raise or lower the signal;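 also: M-CSF protein amount quantified by ELISA after 24 h exposure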
[10] = read-out: Low-density lipoprotein receptor (LDLR), LDLR (gene 3949); assay: BSK_CASM3C_LDLR: BioMAP Diversity Plus: CASM3C Assay for Low-density lipoprotein receptor (LDLR) Biomarker Activity (AID 2283045); conditions: primary human coronary artery smooth muscle cells; actives raise or lower the signal;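 also: LDLR protein level on the cell surface quantified by ELISA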
[11] = read-out: Monokine induced gamma interferon (MIG), CXCL9 (gene 4283); assay: BSK_CASM3C_MIG: BioMAP Diversity Plus: CASM3C Assay for Monokine induced gamma interferon (MIG) Biomarker Activity (AID 2283048); conditions: primary human coronary artery smooth muscle cells; actives raise or lower the signal;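 also: MIG protein level measured by ELISA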
[12] = read-out: Tissue Factor, F3 (gene 2152); assay: BSK_CASM3C_TissueFactor: BioMAP Diversity Plus: CASM3C Assay for Tissue Factor Biomarker Activity (AID 2283052); conditions: primary human coronary artery smooth muscle cells; actives raise or lower the signal;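 also: cell surface tissue factor protein level read by ELISA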
[13] = read-out: Monokine induced gamma interferon (MIG), CXCL9 (gene 4283); assay: BSK_hDFCGF_MIG: BioMAP Diversity Plus: hDFCGF Assay for Monokine induced gamma interferon (MIG) Biomarker Activity (AID 2283063); conditions: primary human foreskin fibroblasts; actives raise or lower the signal
In short: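 Chemicals were added to primary human foreskin fibroblast cultures, which were sampled 24 h later. MIG levels were then quantified by ELISA and responses fitted in both directions relative to DMSO.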

[14] = read-out: E-selectin (Homo sapiens) (UniProt P16581); assay: BSK_LPS_Eselectin: BioMAP Diversity Plus: LPS Assay for Eselectin Biomarker Activity (AID 2283077); conditions: primary human HUVEC with PBMC; actives raise or lower the signal
In short: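 Primary human vascular co-culture (endothelium plus PBMC) was dosed with chemical, then E-selectin quantified by ELISA at 24 h. Endpoint values derive from bidirectional curve fitting relative to DMSO.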

[15] = read-out: Interleukin-8 (IL8), CXCL8 (gene 3576); assay: BSK_LPS_IL8: BioMAP Diversity Plus: LPS Assay for Interleukin-8 (IL8) Biomarker Activity (AID 2283078); conditions: primary human HUVEC with PBMC; actives raise or lower the signal
In short: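 Readout is IL-8 by ELISA, taken 24 h after compounds were added to LPS-stimulated endothelial/PBMC co-cultures. Both increases and decreases relative to DMSO control were scored through bidirectional fitting.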

[16] = read-out: Monocyte Chemoattractant Protein-1 (MCP1), CCL2 (gene 6347); assay: BSK_LPS_MCP1: BioMAP Diversity Plus: LPS Assay for Monocyte Chemoattractant Protein-1 (MCP1) Biomarker Activity (AID 2283081); conditions: primary human HUVEC with PBMC; actives raise or lower the signal
In short: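 Human endothelial–PBMC co-cultures were dosed with chemical, then LPS-driven MCP-1 levels were quantified by ELISA at 24 h. Activity in either direction was fitted versus DMSO negative control.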

[17] = read-out: Tissue Factor, F3 (gene 2152); assay: BSK_LPS_TissueFactor: BioMAP Diversity Plus: LPS Assay for Tissue Factor Biomarker Activity (AID 2283084); conditions: primary human HUVEC with PBMC; actives raise or lower the signal
In short: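 ELISA signal for cell-surface Tissue Factor (CD142) was read 24 h after compound dosing of an LPS-stimulated human endothelial–PBMC primary co-culture. Gain or loss of signal was scored relative to DMSO.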

CD40, CD40 (gene 958) = assay: BSK_SAg_CD40: BioMAP Diversity Plus: SAg Assay for CD40 Biomarker Activity (AID 2283088); conditions: primary human HUVEC with PBMC; actives raise or lower the signal
In short: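 Compounds were dosed onto a human primary endothelial–PBMC co-culture, and after 24 h CD40 was quantified by ELISA using a fluorescence signal. Activity in either direction was fitted relative to DMSO.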

[18] = read-out: E-selectin (Homo sapiens) (UniProt P16581); assay: BSK_SAg_Eselectin: BioMAP Diversity Plus: SAg Assay for Eselectin Biomarker Activity (AID 2283091); conditions: primary human HUVEC with PBMC; actives raise or lower the signal
In short: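 Co-culture: HUVEC + PBMC. Dose compound; 24 h. ELISA for E-selectin. Bidirectional fit vs DMSO.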

[19] = read-out: Interleukin-8 (IL8), CXCL8 (gene 3576); assay: BSK_SAg_IL8: BioMAP Diversity Plus: SAg Assay for Interleukin-8 (IL8) Biomarker Activity (AID 2283094); conditions: primary human HUVEC with PBMC; actives raise or lower the signal
In short: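 Human umbilical vein endothelial cells co-cultured with peripheral blood mononuclear cells; IL-8 measured by ELISA 24 h after chemical dosing. Bidirectional concentration-response fitting used DMSO as negative control and activity baseline.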

Measured: AC50

Sequence of E-selectin (Homo sapiens) (P16581 whole entry, looked up): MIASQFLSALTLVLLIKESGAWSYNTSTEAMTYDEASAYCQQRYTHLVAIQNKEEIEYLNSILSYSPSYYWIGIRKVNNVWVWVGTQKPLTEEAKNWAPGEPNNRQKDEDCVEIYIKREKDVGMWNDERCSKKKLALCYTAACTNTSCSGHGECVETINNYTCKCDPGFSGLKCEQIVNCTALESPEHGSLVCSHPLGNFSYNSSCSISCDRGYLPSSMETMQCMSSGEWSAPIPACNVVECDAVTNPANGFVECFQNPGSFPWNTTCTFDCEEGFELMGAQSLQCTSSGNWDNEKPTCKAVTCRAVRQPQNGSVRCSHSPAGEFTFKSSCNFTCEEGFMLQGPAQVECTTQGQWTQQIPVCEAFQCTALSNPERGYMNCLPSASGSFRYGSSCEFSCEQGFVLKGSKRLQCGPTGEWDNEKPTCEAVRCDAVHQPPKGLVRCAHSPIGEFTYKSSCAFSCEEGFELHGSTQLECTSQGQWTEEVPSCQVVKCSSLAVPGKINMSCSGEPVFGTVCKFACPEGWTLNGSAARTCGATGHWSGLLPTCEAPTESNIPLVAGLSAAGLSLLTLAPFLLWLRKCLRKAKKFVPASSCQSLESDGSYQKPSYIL

Cc1cc(C)c(S(=O)(=O)O)cc1N=Nc1cc(S(=O)(=O)O)c2ccccc2c1O
inactive: [1]

F[B-](F)(F)F
inactive: [1]

CC=CC(=O)O
inactive: [2]

Nc1ccc(S(=O)(=O)Nc2cnc3ccccc3n2)cc1
inactive: [1]

[O-][n+]1ccc(Cl)cc1
inactive: [2]

CCOC(=O)c1ccccc1
inactive: [1]

CCCCC(CC)COC(=O)CS (centres undefined)
active: [1] 50 µM

CN1CCCC1
inactive: [2]

CN(C)Cc1cc(C(C)(C)C)c(O)c(C(C)(C)C)c1
active: [13] 20 µM | [18] 20 µM | [19] 20 µM
inactive: [3] | [4] | [5] | [6] | [7] | [8] | [9] | [10] | [11] | [12] | [13] | [14] | [15] | [16] | [17] | CD40, CD40 (gene 958) | [18] | [19]

O=C(O)/C=C\C(=O)O
inactive: [1]

CC(=O)c1nccs1
inactive: [2]

C/C=C(\C)C(=O)OCC/C=C\CC
inactive: [2]

CC[N+](CC)(CC(=O)Nc1c(C)cccc1C)Cc1ccccc1 (tested in a mixture with another compound)
active: [9] 5.41 µM | [10] 0.591 µM
inactive: [3] | [4] | [5] | [6] | [7] | [8] | [9] | [10] | [11] | [12] | [13] | [14] | [15] | [16] | [17] | CD40, CD40 (gene 958) | [18] | [19] | [1]

C=C1CC[C@H]2C[C@@H]1C2(C)C
inactive: [2] | [1]

CCCCCCCCCC/C=C/C1CC(=O)OC1=O (centres undefined)
inactive: [3] | [4] | [5] | [6] | [7] | [8] | [9] | [10] | [11] | [12] | [13] | [14] | [15] | [16] | [17] | CD40, CD40 (gene 958) | [18] | [19]

CCC(C)(CCC(C)C)C(=O)O (centres undefined)
inactive: [2]
